Results: publication PMC7862700, “An all-to-all approach to the identification of sequence-specific readers for epigenetic DNA modifications on cytosine”

Columns and labels:
Assay in all cases: DAPPL (digital affinity profiling via proximity ligation, sequencing); 10 mM Tris-HCl pH 7.5, 50 mM NaCl, 1 mM DTT, 4% glycerol, room temperature, 30 min; GST-TFs on glutathione beads, 16-mer random dsDNA library, 0.1% formaldehyde crosslink after washing; high values mean tight binding
FEV = target: T1, FEV (Homo sapiens, UniProt Q99581 1-238); conditions: protein: recombinant; tags: N-terminal GST; dsDNA, one strand shown
T1 sequence: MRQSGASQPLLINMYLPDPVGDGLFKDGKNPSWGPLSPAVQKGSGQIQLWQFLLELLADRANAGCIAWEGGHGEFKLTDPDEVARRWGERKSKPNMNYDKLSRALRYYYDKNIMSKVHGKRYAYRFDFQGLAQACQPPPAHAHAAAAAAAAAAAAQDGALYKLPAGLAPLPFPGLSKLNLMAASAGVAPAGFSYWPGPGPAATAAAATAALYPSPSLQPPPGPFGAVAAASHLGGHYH
Outline: (§1)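 After expression in yeast as GST fusions, human transcription factors were bound to glutathione beads, DNA-barcoded and mixed with a tag-only sample. The pools were incubated with 200 nmole of a 16-mer random double-stranded DNA library in Tris/NaCl/DTT/glycerol buffer (30 min, room temperature), washed and crosslinked with 0.1% formaldehyde. Proximity ligation with BsaI/T4 ligase ran for 1 h at 37 °C, before PCR amplification and sequencing on an Illumina NextSeq500. Binding signal is a hexamer's read frequency for a factor divided by its frequency for the tag-only sample.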

ETV5 = ETV5 (Homo sapiens, UniProt P41161 1-510); conditions: protein: recombinant; tags: N-terminal GST; dsDNA, one strand shown
Chain of ETV5 (P41161 whole entry): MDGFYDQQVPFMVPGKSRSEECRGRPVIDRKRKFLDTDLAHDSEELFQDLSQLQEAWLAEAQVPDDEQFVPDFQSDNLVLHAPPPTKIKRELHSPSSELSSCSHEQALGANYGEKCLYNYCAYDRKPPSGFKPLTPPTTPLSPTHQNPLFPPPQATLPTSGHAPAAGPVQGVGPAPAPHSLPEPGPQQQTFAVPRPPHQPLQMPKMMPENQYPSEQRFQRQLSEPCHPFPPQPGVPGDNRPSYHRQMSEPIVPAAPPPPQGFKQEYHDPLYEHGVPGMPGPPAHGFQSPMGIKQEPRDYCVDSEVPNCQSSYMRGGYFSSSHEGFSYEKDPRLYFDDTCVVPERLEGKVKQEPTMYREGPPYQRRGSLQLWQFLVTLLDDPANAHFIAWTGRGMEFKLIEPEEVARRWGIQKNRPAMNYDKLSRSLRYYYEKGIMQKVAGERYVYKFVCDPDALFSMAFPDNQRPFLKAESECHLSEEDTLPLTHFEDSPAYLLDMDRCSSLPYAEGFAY
Outline: as §1

HSF1 = HSF1 (Homo sapiens, UniProt Q00613 1-529); conditions: protein: recombinant; tags: N-terminal GST; chain copies: 3; dsDNA, one strand shown
Chain of HSF1 (Q00613 whole entry): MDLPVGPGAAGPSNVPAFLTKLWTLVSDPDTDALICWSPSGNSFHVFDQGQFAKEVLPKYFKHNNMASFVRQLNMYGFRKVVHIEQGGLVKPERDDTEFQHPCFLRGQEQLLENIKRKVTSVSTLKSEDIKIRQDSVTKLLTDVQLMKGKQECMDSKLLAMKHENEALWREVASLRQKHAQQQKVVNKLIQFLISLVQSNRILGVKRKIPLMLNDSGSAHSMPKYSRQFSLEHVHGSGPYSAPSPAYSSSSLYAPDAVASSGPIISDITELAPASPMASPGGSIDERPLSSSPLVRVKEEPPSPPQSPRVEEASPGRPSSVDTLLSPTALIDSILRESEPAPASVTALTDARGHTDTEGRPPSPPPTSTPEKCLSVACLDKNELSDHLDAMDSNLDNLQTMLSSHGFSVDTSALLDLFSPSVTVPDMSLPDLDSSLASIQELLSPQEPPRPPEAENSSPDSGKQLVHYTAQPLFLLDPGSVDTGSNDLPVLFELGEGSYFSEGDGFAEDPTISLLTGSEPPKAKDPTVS
Outline: as §1

SPIC = target: T2, SPIC (Homo sapiens, UniProt Q8N5J4 1-248); conditions: protein: recombinant; tags: N-terminal GST; dsDNA, one strand shown
T2 sequence: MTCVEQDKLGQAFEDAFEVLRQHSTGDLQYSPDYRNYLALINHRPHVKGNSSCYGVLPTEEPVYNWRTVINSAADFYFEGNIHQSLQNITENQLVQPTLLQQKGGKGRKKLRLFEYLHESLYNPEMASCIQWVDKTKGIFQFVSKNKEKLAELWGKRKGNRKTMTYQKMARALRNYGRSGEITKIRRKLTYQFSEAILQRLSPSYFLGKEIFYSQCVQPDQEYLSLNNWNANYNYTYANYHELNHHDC
Outline: as §1

ELF4 = ELF4 (Homo sapiens, UniProt Q99607 1-663); conditions: protein: recombinant; tags: N-terminal GST; dsDNA, one strand shown
Chain of ELF4 (Q99607 whole entry): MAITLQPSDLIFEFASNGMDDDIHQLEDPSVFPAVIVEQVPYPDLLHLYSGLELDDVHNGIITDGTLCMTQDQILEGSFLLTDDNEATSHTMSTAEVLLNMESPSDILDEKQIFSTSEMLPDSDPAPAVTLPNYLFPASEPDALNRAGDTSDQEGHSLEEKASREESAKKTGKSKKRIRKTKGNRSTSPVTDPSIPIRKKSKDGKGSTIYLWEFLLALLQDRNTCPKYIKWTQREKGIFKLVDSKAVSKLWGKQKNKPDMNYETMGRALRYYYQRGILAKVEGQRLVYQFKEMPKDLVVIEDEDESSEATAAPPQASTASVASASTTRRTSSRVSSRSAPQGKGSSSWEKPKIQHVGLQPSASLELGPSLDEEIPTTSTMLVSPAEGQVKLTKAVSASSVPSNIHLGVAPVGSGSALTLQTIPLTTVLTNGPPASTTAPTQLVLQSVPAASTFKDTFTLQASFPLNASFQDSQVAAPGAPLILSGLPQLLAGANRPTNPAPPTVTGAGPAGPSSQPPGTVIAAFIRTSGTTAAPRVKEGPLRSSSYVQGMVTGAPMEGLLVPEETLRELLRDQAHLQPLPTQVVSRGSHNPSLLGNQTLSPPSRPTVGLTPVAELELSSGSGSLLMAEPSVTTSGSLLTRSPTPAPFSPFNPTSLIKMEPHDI
Outline: as §1

ELK4 = target: T3, ELK4 (Homo sapiens, UniProt P28324-2 1-405); conditions: protein: recombinant; tags: N-terminal GST; dsDNA, one strand shown
T3 sequence: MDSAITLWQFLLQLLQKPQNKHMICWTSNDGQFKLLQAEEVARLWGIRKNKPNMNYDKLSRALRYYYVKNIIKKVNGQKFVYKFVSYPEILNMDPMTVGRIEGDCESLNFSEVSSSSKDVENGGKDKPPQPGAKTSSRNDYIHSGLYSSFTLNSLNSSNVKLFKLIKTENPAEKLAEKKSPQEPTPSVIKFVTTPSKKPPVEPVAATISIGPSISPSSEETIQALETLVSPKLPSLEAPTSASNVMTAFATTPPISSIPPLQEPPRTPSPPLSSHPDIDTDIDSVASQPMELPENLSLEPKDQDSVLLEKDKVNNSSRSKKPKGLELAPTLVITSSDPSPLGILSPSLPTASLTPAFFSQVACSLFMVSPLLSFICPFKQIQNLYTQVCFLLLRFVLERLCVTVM
Outline: as §1

ETV2 = target: T4, ETV2 (Homo sapiens, UniProt O00321 1-342); conditions: protein: recombinant; tags: N-terminal GST; dsDNA, one strand shown
T4 sequence: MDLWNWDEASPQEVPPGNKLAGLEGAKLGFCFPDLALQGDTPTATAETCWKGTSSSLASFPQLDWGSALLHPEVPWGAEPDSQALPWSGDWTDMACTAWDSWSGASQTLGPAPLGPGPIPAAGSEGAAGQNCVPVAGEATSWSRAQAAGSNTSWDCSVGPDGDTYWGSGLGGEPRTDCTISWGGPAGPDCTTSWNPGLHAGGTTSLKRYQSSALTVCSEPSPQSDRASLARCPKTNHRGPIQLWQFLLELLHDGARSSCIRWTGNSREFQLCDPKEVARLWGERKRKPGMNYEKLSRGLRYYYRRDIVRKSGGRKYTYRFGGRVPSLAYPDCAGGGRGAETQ
Outline: as §1

ELF3 = target: T5, ELF3 (Homo sapiens, UniProt P78545 1-371); conditions: protein: recombinant; tags: N-terminal GST; dsDNA, one strand shown
T5 sequence: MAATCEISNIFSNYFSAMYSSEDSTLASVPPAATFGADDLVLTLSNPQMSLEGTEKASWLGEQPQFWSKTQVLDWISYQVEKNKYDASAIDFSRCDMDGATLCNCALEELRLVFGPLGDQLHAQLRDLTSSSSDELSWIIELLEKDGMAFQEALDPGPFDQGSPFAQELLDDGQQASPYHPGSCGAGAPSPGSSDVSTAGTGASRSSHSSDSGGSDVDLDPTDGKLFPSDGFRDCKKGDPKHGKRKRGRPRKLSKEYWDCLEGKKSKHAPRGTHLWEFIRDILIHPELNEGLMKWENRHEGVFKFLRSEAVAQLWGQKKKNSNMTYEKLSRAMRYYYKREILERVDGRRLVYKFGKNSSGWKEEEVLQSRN
Outline: as §1

CRX = CRX (Homo sapiens, UniProt O43186 1-299); conditions: protein: recombinant; tags: N-terminal GST; dsDNA, one strand shown
Chain of CRX (O43186 whole entry): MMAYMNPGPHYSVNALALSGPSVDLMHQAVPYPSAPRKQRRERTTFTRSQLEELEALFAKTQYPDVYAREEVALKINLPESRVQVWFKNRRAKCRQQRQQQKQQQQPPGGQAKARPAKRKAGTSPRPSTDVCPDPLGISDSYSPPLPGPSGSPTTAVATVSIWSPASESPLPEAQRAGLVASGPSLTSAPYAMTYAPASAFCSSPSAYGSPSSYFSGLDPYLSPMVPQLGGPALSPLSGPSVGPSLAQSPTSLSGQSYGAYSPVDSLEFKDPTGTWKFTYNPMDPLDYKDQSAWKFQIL
Outline: as §1

ETV1 = ETV1 (Homo sapiens, UniProt P50549 1-477); conditions: protein: recombinant; tags: N-terminal GST; dsDNA, one strand shown
Chain of ETV1 (P50549 whole entry): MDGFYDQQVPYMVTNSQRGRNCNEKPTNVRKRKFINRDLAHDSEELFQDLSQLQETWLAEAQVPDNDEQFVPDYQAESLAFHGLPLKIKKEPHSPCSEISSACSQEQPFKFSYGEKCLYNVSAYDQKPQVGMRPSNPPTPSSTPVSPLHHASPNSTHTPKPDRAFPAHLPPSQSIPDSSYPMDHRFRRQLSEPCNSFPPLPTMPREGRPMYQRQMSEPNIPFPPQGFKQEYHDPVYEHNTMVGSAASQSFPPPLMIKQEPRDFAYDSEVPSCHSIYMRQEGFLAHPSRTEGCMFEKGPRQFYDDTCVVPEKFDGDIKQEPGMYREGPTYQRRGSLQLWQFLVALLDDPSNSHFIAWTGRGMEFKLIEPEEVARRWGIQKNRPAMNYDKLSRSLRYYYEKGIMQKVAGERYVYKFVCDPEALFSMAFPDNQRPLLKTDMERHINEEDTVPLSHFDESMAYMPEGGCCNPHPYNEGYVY
Outline: as §1

ERF = target: T6, ERF (Homo sapiens, UniProt P50548 1-548); conditions: protein: recombinant; tags: N-terminal GST; dsDNA, one strand shown
T6 sequence: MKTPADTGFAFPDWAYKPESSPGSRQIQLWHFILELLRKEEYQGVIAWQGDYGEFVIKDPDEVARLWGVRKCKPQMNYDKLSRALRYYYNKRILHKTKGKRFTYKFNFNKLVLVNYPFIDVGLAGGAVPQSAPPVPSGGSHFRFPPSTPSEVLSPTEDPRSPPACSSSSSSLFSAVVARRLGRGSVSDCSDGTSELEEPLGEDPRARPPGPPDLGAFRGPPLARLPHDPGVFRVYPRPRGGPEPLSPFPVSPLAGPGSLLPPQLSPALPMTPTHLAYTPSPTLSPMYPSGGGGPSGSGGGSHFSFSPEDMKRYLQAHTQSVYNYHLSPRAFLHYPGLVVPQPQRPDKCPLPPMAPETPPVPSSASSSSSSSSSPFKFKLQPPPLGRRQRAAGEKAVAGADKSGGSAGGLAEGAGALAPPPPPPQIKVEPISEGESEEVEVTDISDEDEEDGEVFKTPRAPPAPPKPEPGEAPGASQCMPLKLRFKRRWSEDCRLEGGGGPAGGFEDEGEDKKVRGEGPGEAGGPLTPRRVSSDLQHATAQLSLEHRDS
Outline: as §1

ETV3L = target: T7, ETV3L (Homo sapiens, UniProt Q6ZN32 1-361); conditions: protein: recombinant; tags: N-terminal GST; dsDNA, one strand shown
T7 sequence: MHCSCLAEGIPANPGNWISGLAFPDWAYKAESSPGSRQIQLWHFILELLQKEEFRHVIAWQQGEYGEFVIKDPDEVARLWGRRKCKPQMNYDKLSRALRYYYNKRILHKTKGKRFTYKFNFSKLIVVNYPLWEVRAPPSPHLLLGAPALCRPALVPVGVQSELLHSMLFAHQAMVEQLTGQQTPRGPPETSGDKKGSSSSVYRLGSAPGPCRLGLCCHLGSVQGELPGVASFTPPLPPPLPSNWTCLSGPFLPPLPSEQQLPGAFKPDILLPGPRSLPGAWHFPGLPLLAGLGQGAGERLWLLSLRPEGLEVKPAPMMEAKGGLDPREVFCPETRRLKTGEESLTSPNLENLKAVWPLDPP
Outline: as §1

ETS2 = target: T8, ETS2 (Homo sapiens, UniProt P15036 1-469); conditions: protein: recombinant; tags: N-terminal GST; dsDNA, one strand shown
T8 sequence: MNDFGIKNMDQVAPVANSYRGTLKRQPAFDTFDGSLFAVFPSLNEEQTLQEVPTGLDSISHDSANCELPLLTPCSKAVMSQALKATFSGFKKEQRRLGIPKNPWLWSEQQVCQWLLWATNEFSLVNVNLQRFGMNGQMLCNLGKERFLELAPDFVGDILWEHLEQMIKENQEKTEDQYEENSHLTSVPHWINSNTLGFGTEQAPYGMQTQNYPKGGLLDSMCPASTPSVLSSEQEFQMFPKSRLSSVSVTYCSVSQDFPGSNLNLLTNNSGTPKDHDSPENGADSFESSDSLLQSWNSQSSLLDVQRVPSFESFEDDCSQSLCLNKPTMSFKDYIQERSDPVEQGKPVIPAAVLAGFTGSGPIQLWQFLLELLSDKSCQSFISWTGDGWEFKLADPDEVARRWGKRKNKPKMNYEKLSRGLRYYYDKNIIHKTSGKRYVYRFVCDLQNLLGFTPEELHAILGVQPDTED
Outline: as §1

SPDEF = target: T9, SPDEF (Homo sapiens, UniProt O95238 1-335); conditions: protein: recombinant; tags: N-terminal GST; dsDNA, one strand shown
T9 sequence: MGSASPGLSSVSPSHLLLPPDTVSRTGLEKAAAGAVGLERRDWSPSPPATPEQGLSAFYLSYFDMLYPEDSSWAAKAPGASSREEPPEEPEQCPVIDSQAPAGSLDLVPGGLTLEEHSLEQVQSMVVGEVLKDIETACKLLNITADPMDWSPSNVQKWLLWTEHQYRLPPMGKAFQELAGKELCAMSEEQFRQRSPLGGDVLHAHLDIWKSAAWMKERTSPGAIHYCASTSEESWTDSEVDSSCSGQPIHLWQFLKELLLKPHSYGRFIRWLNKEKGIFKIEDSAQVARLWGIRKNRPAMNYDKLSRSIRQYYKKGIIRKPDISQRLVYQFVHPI
Outline: as §1

ETV7 = target: T10, ETV7 (Homo sapiens, UniProt Q9Y603 1-341); conditions: protein: recombinant; tags: N-terminal GST; dsDNA, one strand shown
T10 sequence: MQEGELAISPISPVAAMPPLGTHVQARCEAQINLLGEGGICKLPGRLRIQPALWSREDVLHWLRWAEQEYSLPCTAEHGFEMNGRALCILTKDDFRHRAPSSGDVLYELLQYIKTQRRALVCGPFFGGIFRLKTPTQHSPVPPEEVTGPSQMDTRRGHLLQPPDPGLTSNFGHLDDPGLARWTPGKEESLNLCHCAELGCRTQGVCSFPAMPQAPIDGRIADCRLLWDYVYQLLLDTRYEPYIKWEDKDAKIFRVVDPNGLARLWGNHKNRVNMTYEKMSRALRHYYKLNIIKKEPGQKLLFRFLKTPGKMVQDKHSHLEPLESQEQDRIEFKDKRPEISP
Outline: as §1

ELF5 = target: T11, ELF5 (Homo sapiens, UniProt Q9UKW6-2 1-255); conditions: protein: recombinant; tags: N-terminal GST; dsDNA, one strand shown
T11 sequence: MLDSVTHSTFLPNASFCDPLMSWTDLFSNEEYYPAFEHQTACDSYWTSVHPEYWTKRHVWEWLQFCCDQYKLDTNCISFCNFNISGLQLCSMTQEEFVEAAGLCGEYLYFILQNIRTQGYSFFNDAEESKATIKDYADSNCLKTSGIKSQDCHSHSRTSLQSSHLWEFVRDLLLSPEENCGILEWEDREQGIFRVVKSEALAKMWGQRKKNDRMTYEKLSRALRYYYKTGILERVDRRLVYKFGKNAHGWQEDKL
Outline: as §1

ETV3 = target: T12, ETV3 (Homo sapiens, UniProt P41162-2 1-143); conditions: protein: recombinant; tags: N-terminal GST; dsDNA, one strand shown
T12 sequence: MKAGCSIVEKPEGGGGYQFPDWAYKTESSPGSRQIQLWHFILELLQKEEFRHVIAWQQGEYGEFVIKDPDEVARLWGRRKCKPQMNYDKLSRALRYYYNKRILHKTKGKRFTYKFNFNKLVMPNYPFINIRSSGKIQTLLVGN
Outline: as §1

ETV6 = ETV6 (Homo sapiens, UniProt P41212 1-452); conditions: protein: recombinant; tags: N-terminal GST; dsDNA, one strand shown
Chain of ETV6 (P41212 whole entry): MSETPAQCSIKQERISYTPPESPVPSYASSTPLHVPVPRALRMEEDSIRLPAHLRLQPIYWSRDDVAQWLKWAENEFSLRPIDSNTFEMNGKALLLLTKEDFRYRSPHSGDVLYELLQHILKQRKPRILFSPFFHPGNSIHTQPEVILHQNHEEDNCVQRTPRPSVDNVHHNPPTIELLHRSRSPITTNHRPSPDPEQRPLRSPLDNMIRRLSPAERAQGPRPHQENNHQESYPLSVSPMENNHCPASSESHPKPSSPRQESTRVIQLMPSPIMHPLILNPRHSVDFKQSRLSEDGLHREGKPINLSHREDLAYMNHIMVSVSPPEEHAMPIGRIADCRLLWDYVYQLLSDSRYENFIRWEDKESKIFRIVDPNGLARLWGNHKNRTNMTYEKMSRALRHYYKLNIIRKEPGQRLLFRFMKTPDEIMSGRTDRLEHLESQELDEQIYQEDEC
Outline: as §1

With TGTAAT the binding signal (FEV) was 1.12 fold enrichment (6-mer frequency, TF over GST control), the binding signal (ETV5) was 1.17 fold enrichment (6-mer frequency, TF over GST control) and the binding signal (HSF1) was 1.39 fold enrichment (6-mer frequency, TF over GST control). For the same sequence, the binding signal (SPIC) was 1.27 fold enrichment (6-mer frequency, TF over GST control), the binding signal (ELF4) was 1.23 fold enrichment (6-mer frequency, TF over GST control) and the binding signal (ELK4) was 1.21 fold enrichment (6-mer frequency, TF over GST control). For the same sequence, the binding signal (ETV2) was 1.26 fold enrichment (6-mer frequency, TF over GST control), the binding signal (ELF3) was 1.26 fold enrichment (6-mer frequency, TF over GST control) and the binding signal (CRX) was 1.79 fold enrichment (6-mer frequency, TF over GST control). The binding signal (ETV1) was 1.17 fold enrichment (6-mer frequency, TF over GST control), the binding signal (ERF) was 1.14 fold enrichment (6-mer frequency, TF over GST control) and the binding signal (ETV3L) was 1.18 fold enrichment (6-mer frequency, TF over GST control). For the same sequence, the binding signal (ETS2) was 1.23 fold enrichment (6-mer frequency, TF over GST control), the binding signal (SPDEF) was 1.25 fold enrichment (6-mer frequency, TF over GST control) and the binding signal (ETV7) was 1.26 fold enrichment (6-mer frequency, TF over GST control). The binding signal (ELF5) was 1.22 fold enrichment (6-mer frequency, TF over GST control), the binding signal (ETV3) was 1.05 fold enrichment (6-mer frequency, TF over GST control) and the binding signal (ETV6) was 1.22 fold enrichment (6-mer frequency, TF over GST control).
